In PubChem BioAssay (Tox21):
Values without a mark were called inactive. A call without a number means that no potency is given here. Active and inactive are the calls of the source. The call rests on the fitted dose curve; in most records, active means well fitted curve in the direction sought with a large enough effect in the repeat runs; inconclusive means weak or mixed curves; inactive means flat fitted curve, though single readings scatter.

Test: qHTS assay to test for compound auto fluorescence at 590 nm (red) in HEK293 cells (AID 720679)
Settings: red autofluorescence 540/590 nm; series mostly up to 91.3 µM; fluorescence, % of fluorescent control: at the top concentration
Excerpt: National Center for Advancing Translational Sciences [NCATS]
NIH Chemical Genomics Center [NCGC]
U.S. Environmental Protection Agency [EPA]
National Institutes of Environmental Health Sciences [NIEHS]
National Toxicology Program [NTP]
U.S. Food and Drug Administration [FDA]
Compound auto fluorescence often interferes with screening of the compound library against various biological targets and signaling pathways. Some of these compounds may have fluorophoric properties. Such properties may interfere with the assay outputs resulting in false positives and/or negatives. To decrease such complications and ensure the compound activities are relevant in terms of biological response, the Tox21 10K compound library was screened for auto fluorescence.
From the fluorophores used as reporter signals in our screening assays, the auto fluorescence equivalencies of compounds against three fluorophores have been evaluated: Triamterene, Fluorescein and Rose Bengal sodium for blue, green and red fluorescence, respectively. The fluorescence intensities were measured using Excitation/Emission wavelengths at 405/460nm, 485/535nm and 540/590nm for blue, green and red labels, respectively. This assay includes the red fluorescence data.
Tox21 Assay Protocol Summary:
2,000 HEK293 cells in 5 uL of culture medium containing 10% dialyzed FBS per well were dispensed into black wall/clear bottom 1536-well plates using a Multidrop Combi Dispenser (Thermo Scientific). The assay plates were incubated for 4-5 hr at 37C to allow cell attachment to the well bottom, followed by the transfer of 23 nL compound or DMSO vehicle by a pintool work station (Kalypsys, San Diego, CA). After the assay plates were incubated overnight at 37C and 5% CO2, fluorescence intensities in the assay plates were measured by an Envision (PerkinElmer, Shelton, CT) plate reader using three labels for measuring blue, green and red fluorescence at […] 460, 535 and 590nm respectively.

Compound | Potency | fluorescence, % of fluorescent control
O=C1c2c(O)cccc2Cc2cccc(O)c21 | inactive | –
CN1CCC[C@H]1c1cccnc1 | inactive | –
O=S1(=O)OC(c2ccc(O)cc2)(c2ccc(O)cc2)c2ccccc21 | inactive | –
CCCCC1(COC(=O)CCC(=O)O)C(=O)N(c2ccccc2)N(c2ccccc2)C1=O | inactive | –
NS(=O)(=O)c1cc2c(cc1Cl)NCNS2(=O)=O | inactive | –
NC1CCCCC1 | inactive | –
CCCCOC(=O)c1ccc(O)cc1 | inactive | –
COc1ccc(OC(F)(F)F)cc1CN[C@H]1CCCN[C@H]1c1ccccc1 | – | -0.218%
CN1CCc2cccc3c2[C@H]1Cc1ccc(O)c(O)c1-3 | inactive | –
COc1ccc2cc(S(=O)(=O)N[C@H](CC(=O)N[C@H](Cc3ccc(CN4[C@H](C)CCC[C@@H]4C)cc3)C(=O)N(C)C(C)C)c3ccc4c(c3)OCO4)ccc2c1 | – | 0.135%
CCCCCCCC(=O)OCC(COC(=O)CCCCCCC)OC(=O)CCCCCCC | inactive | –
C1=CC2C3C=CC(C3)C2C1 (stereo not given) | – | -0.8%
CC(C)C(=O)Nc1ccc([N+](=O)[O-])c(C(F)(F)F)c1 | inactive | –
NS(=O)(=O)O | inactive | –
CCCCCCCCCCCC[N+](C)(C)Cc1ccccc1 | inactive | –
CC/C(=C(\c1ccccc1)c1ccc(OCCN(C)C)cc1)c1ccccc1 | inactive | –
NC(=O)c1cccnc1 | inactive | –
CC(=O)CC(c1ccccc1)c1c(O)c2ccccc2oc1=O (stereo not given) | inactive | –
Cn1c(=O)c2c(ncn2C)n(C)c1=O | inactive | –
C=CCc1ccc(O)c(OC)c1 | inactive | –

Compound | Potency | fluorescence, % of fluorescent control
COc1ccc(C(Cl)=C(c2ccc(OC)cc2)c2ccc(OC)cc2)cc1 | inactive | –
O=CC(=O)c1ccccc1 | – | 0.115%
CN(C)CCOC(c1ccccc1)c1ccccc1 | inactive | –
O=C(Nc1ncc([N+](=O)[O-])s1)c1cccs1 | – | 0.189% [at 46 µM]
CN[C@H]1CC[C@@H](c2ccc(Cl)c(Cl)c2)c2ccccc21 | – | -1.19% [at 46 µM]
CCN(Cc1c(F)cccc1Cl)c1c([N+](=O)[O-])cc(C(F)(F)F)cc1[N+](=O)[O-] | – | -0.16%
CCOc1ccc(NC(C)=O)cc1 | inactive | –
CCCCCCCCCCCCCCCC[N+](C)(C)Cc1ccccc1 | inactive | –
CCCCCCc1ccc(O)cc1O | inactive | –
CCCC[P+](CCCC)(CCCC)CCCC | inactive | –
F[B-](F)(F)F | inactive | –
C1CCC(C(CC2CCCCN2)C2CCCCC2)CC1 (stereo not given) | – | -0.151% [at 46 µM]
OC[C@H]1O[C@H](O[C@]2(CCl)O[C@H](CCl)[C@@H](O)[C@@H]2O)[C@H](O)[C@@H](O)[C@H]1Cl | inactive | –
Cc1ccc(S(=O)(=O)O)cc1 | inactive | –
O=c1[nH]cnc2c1ncn2[C@H]1CC[C@@H](CO)O1 | inactive | –
Cc1cc(=O)oc2cc(O)ccc12 | inactive | –
CS(=O)(=O)OCCCCOS(C)(=O)=O | inactive | –
CCCCNC(=O)NS(=O)(=O)c1ccc(C)cc1 | inactive | –
Cc1cccc(C)c1 | inactive | –
C=C1CC[C@H](O)C/C1=C\C=C1/CCC[C@]2(C)[C@@H]([C@H](C)CCCC(C)C)CC[C@@H]12 | inactive | –
